Data reported in ChEMBL document CHEMBL3988442, “University of Dundee, Small-Polar-MMV Screening Library” (2021).

What follows are compounds tested against T1, Proteasome subunit beta (Trypanosoma cruzi) (UniProt O96673) (assay: Trypanosoma cruzi proteasome chymotrypsin-like activity (TcProtChymo) assay.). Conditions: 9.37 µM.
T1 sequence (whole entry): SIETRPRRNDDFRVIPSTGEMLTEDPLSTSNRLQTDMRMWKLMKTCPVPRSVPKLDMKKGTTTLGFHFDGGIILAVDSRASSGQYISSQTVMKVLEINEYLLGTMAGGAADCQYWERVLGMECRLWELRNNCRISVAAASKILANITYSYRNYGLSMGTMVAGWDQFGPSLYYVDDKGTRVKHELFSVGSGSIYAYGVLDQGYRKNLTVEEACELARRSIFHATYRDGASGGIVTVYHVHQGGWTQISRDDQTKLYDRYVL
Type: functional
Parameters: scale not given: direction of the effect not stated beside the values
`CCN(CC1CN(CCc2ccccn2)CCO1)c1cccnn1` (stereo not given) was tested, and the Percent Effect was 14.7%.
In the case of `O=C(NCc1ccc(-n2cncn2)nc1)c1ccoc1`, the Percent Effect is reported as 0.901%.
For `Cc1ccsc1C(=O)N1CC(C(=O)N2CCOCC2)C2(CCOCC2)C1` (stereo not given), the Percent Effect was 13.1%.
For `Cn1ncc2c(=O)[nH]c(CN3CCCC3CC3CCCCC3)nc21` (stereo not given), the Percent Effect was 6.85%.
For `CCN1C[C@H]2CCN(C(C)=O)CC[C@H]2S1(=O)=O`, the Percent Effect was 19.6%.
For `COc1ccc(-c2nc(CN3CCOCS3(=O)=O)c(C)o2)cc1`, the Percent Effect was 14.8%.
With `Cn1nc(C2CN(C(=O)c3cscn3)C2)c2nccnc21` the Percent Effect was 17.2%.
`c1coc(CN2CCCC3(COCCN(Cc4c[nH]nn4)C3)C2)c1` (stereo not given) gave a Percent Effect of 10.9%.
`COCCO[C@@H]1C[C@H]2CN(C(=O)c3cnccn3)CCN2C1` gave a Percent Effect of 4.79%.
Work on `CC(=O)N1CCC(C(=O)c2cc(C)cnc2N)CC1` yielded a Percent Effect of 7.67%.
Work on `Cc1ccc(C(=O)N(C)Cc2cc(Br)cs2)c(=O)[nH]1` yielded a Percent Effect of 23.3%.
Compound `Cc1nc(C)n(CC2CN(CCc3ccncc3)CCO2)n1` (stereo not given) has a Percent Effect of 10.3%.
With `CN(CC(N)=O)S(=O)(=O)c1ccc(F)cc1Cl` the Percent Effect was 6.59%.
`CC(=O)NCC1CCN(CC2CCOc3ccccc3C2)CC1` (stereo not given) showed a Percent Effect of 13.2%.
`Cc1nn(-c2ccccc2)nc1C(=O)N1CCCC1c1cnn(C)c1` (stereo not given) showed a Percent Effect of 0.539%.
For `CCC1=N[C@@]2(CC[C@@H]3CN(CC4CC4)C[C@@H]32)C(=O)N1C`, the Percent Effect was 19.2%.
`Cc1cccc2c1OCCC2NCc1c(C)nn(C)c1N(C)C` (stereo not given) gave a Percent Effect of 16.9%.
Work on `Cc1ccc(CN2C[C@@H]3COC[C@@H](NS(C)(=O)=O)[C@@H]3C2)o1` yielded a Percent Effect of 12.5%.
Compound `CN(Cc1ccc(Cl)s1)C(=O)NCc1nnc2n1CCC2` has a Percent Effect of 7.87%.
With `Cn1cnc(S(=O)(=O)N2CCN(Cc3ccco3)CC2)c1Cl` the Percent Effect was 4.74%.
Work on `CN(Cc1nc(-c2ccco2)no1)C1CCCN(c2cccnn2)C1` (stereo not given) yielded a Percent Effect of 16.1%.
`CC(C)(O)CN1CCN(C(=O)c2sccc2C2CC2)CC1` showed a Percent Effect of 4.97%.
`COc1ccccc1NC(=O)NCC(O)(c1ccccc1)C1CC1` (stereo not given) gave a Percent Effect of 12.9%.
`O=C(c1cccnc1)N1CCCC2(CCN(c3ccsc3)C2=O)C1` (stereo not given) showed a Percent Effect of 20.9%.
`CC(O)CN1CCN(Cc2csc(-c3ncccn3)n2)CC1` (stereo not given) was tested, and the Percent Effect was 24.6%.
`O=C(c1ccc(O)c(Cl)c1)N1CCC(c2n[nH]c(C3CC3)n2)CC1` gave a Percent Effect of 9.61%.
Compound `Cn1cnc(S(=O)(=O)NCCCN2CCCCCC2)c1Cl` has a Percent Effect of 6.49%.
In the case of `CCOC(=O)CCNC(=O)N1CCN(c2nc3ccccc3n2C)CC1`, the Percent Effect is reported as 12.2%.
`CC(=O)N1CCCCC1c1nc(N)ncc1-c1ccccc1` (stereo not given) was tested, and the Percent Effect was 6.78%.
`Cc1nn(C)c(C)c1-c1cncc(C2CCN(S(C)(=O)=O)CC2)n1` gave a Percent Effect of -3.96%.
`Cc1nn(C)c(N2CCOCC2)c1CNCc1ccnc(N(C)C)c1` gave a Percent Effect of 10.6%.
`O=C(C1CCC1)N1CCN(Cc2ccsc2)[C@H]2CS(=O)(=O)C[C@H]21` showed a Percent Effect of 15.8%.
Compound `CSC(C)C(=O)N1CCCN(Cc2cscn2)CC1` (stereo not given) has a Percent Effect of 15.9%.
`CN(Cc1cccc(F)c1)C1CCN(CCc2ccccn2)CC1` showed a Percent Effect of 9.34%.
With `CNC(=O)[C@H]1CCS(=O)(=O)[C@@H]2CN(Cc3ccc(OC)cc3)C[C@H]12` the Percent Effect was -0.592%.
For `O=C(NCC1CC1)[C@@H]1CCO[C@@H]2CCN(Cc3ccco3)C[C@H]21`, the Percent Effect was -1.2%.
In the case of `Cc1ccsc1C(=O)N1CC(C(=O)NCC2CC2)C2(CCOCC2)C1` (stereo not given), the Percent Effect is reported as 8.36%.
For `CCN(c1ccc(C(=O)N2CCCC2)cc1)S(=O)(=O)CC`, the Percent Effect was 2.46%.
For `Cc1nc(CN2CCC3(CCCN(Cc4cnn(C)c4)C3)C2=O)cs1` (stereo not given), the Percent Effect was 10.3%.
Compound `CC(NC(=O)CNCCn1cccn1)c1ccc2c(c1)OCCO2` (stereo not given) has a Percent Effect of 7.6%.

Organism: Homo sapiens
Test: To identify inhibition of the IFN signalling (Jak-Stat) pathway via expression of an eGFP reporter gene under the control of an IFN-stimulated response element (ISRE) containing MxA promoter.
Type: functional
Parameters: scale not given: direction of the effect not stated beside the values
Conditions: 30 µM
Work on `CCN(CC1CN(CCc2ccccn2)CCO1)c1cccnn1` (stereo not given) yielded a Percent Effect of -14.7%.
`O=C(NCc1ccc(-n2cncn2)nc1)c1ccoc1` showed a Percent Effect of 3.65%.
In the case of `Cc1ccsc1C(=O)N1CC(C(=O)N2CCOCC2)C2(CCOCC2)C1` (stereo not given), the Percent Effect is reported as 0.0644%.
`Cn1ncc2c(=O)[nH]c(CN3CCCC3CC3CCCCC3)nc21` (stereo not given) was tested, and the Percent Effect was 17.1%.
`CCN1C[C@H]2CCN(C(C)=O)CC[C@H]2S1(=O)=O` showed a Percent Effect of 1.4%.
`COc1ccc(-c2nc(CN3CCOCS3(=O)=O)c(C)o2)cc1` was tested, and the Percent Effect was 10.4%.
With `Cn1nc(C2CN(C(=O)c3cscn3)C2)c2nccnc21` the Percent Effect was 8.4%.
`c1coc(CN2CCCC3(COCCN(Cc4c[nH]nn4)C3)C2)c1` (stereo not given) was tested, and the Percent Effect was -4.99%.
Work on `COCCO[C@@H]1C[C@H]2CN(C(=O)c3cnccn3)CCN2C1` yielded a Percent Effect of -8.37%.
`CC(=O)N1CCC(C(=O)c2cc(C)cnc2N)CC1` was tested, and the Percent Effect was 17.4%.
For `Cc1ccc(C(=O)N(C)Cc2cc(Br)cs2)c(=O)[nH]1`, the Percent Effect was 0.327%.
`Cc1nc(C)n(CC2CN(CCc3ccncc3)CCO2)n1` (stereo not given) gave a Percent Effect of 16.9%.
In the case of `CN(CC(N)=O)S(=O)(=O)c1ccc(F)cc1Cl`, the Percent Effect is reported as 16.6%.
`CC(=O)NCC1CCN(CC2CCOc3ccccc3C2)CC1` (stereo not given) was tested, and the Percent Effect was -5.31%.
For `Cc1nn(-c2ccccc2)nc1C(=O)N1CCCC1c1cnn(C)c1` (stereo not given), the Percent Effect was 12.6%.
In the case of `CCC1=N[C@@]2(CC[C@@H]3CN(CC4CC4)C[C@@H]32)C(=O)N1C`, the Percent Effect is reported as -28.1%.
`Cc1cccc2c1OCCC2NCc1c(C)nn(C)c1N(C)C` (stereo not given) showed a Percent Effect of 24.8%.
For `Cc1ccc(CN2C[C@@H]3COC[C@@H](NS(C)(=O)=O)[C@@H]3C2)o1`, the Percent Effect was -3.72%.
Compound `CN(Cc1ccc(Cl)s1)C(=O)NCc1nnc2n1CCC2` has a Percent Effect of 0.395%.
Work on `Cn1cnc(S(=O)(=O)N2CCN(Cc3ccco3)CC2)c1Cl` yielded a Percent Effect of 8.03%.
`CN(Cc1nc(-c2ccco2)no1)C1CCCN(c2cccnn2)C1` (stereo not given) gave a Percent Effect of 11.9%.
`CC(C)(O)CN1CCN(C(=O)c2sccc2C2CC2)CC1` gave a Percent Effect of 1.7%.
Compound `COc1ccccc1NC(=O)NCC(O)(c1ccccc1)C1CC1` (stereo not given) has a Percent Effect of 7.23%.
`O=C(c1cccnc1)N1CCCC2(CCN(c3ccsc3)C2=O)C1` (stereo not given) showed a Percent Effect of 9.28%.
For `CC(O)CN1CCN(Cc2csc(-c3ncccn3)n2)CC1` (stereo not given), the Percent Effect was 16.8%.
In the case of `O=C(c1ccc(O)c(Cl)c1)N1CCC(c2n[nH]c(C3CC3)n2)CC1`, the Percent Effect is reported as 8.98%.
`Cn1cnc(S(=O)(=O)NCCCN2CCCCCC2)c1Cl` showed a Percent Effect of 4.76%.
`CCOC(=O)CCNC(=O)N1CCN(c2nc3ccccc3n2C)CC1` showed a Percent Effect of -4.19%.
For `CC(=O)N1CCCCC1c1nc(N)ncc1-c1ccccc1` (stereo not given), the Percent Effect was 8.42%.
In the case of `Cc1nn(C)c(C)c1-c1cncc(C2CCN(S(C)(=O)=O)CC2)n1`, the Percent Effect is reported as 25.6%.
For `Cc1nn(C)c(N2CCOCC2)c1CNCc1ccnc(N(C)C)c1`, the Percent Effect was 25.3%.
`O=C(C1CCC1)N1CCN(Cc2ccsc2)[C@H]2CS(=O)(=O)C[C@H]21` was tested, and the Percent Effect was 2.92%.
For `CSC(C)C(=O)N1CCCN(Cc2cscn2)CC1` (stereo not given), the Percent Effect was 9.75%.
`CN(Cc1cccc(F)c1)C1CCN(CCc2ccccn2)CC1` gave a Percent Effect of 20.8%.
Work on `CNC(=O)[C@H]1CCS(=O)(=O)[C@@H]2CN(Cc3ccc(OC)cc3)C[C@H]12` yielded a Percent Effect of 2.35%.
With `O=C(NCC1CC1)[C@@H]1CCO[C@@H]2CCN(Cc3ccco3)C[C@H]21` the Percent Effect was 5.41%.
In the case of `Cc1ccsc1C(=O)N1CC(C(=O)NCC2CC2)C2(CCOCC2)C1` (stereo not given), the Percent Effect is reported as 27.5%.
Compound `CCN(c1ccc(C(=O)N2CCCC2)cc1)S(=O)(=O)CC` has a Percent Effect of -27.1%.
`Cc1nc(CN2CCC3(CCCN(Cc4cnn(C)c4)C3)C2=O)cs1` (stereo not given) gave a Percent Effect of -6.36%.
`CC(NC(=O)CNCCn1cccn1)c1ccc2c(c1)OCCO2` (stereo not given) gave a Percent Effect of -0.448%.
